Screens deposited in PubChem BioAssay by National Center for Advancing Translational Sciences (NCATS).
In the library only some 18% were active in any assay of this set; here they are far more common.
VDR inh: Inhibitors of the vitamin D receptor (VDR): qHTS; VDR-SRC2-3 peptide fluorescence polarization, 2 h; Vitamin D3 receptor (Homo sapiens), P11473; Potency, µM, for the others: max response, negative = inhibition, usual class: inhibitors; hit rate 0.93% among 400,000
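Reagent solutions, kept cold and dark, are dispensed first; compounds are then pinned in at 23 nl, plates briefly spun, and incubated 2 h at ambient temperature. Inhibition of VDR–SRC2-3 peptide binding is read by fluorescence polarization.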
GCN5L2 inh: qHTS Assay for Inhibitors of GCN5L2 | Histone acetyltransferase KAT2A (Homo sapiens), Q92830 | GCN5L2 HAT assay, ThioGlo1 CoA-SH fluorescence | Potency, µM (highest dose often 58.9 µM), for the others: at the top dose activity change, negative = inhibition, usual class: inhibitors | hit rate 0.21% among 390,000 | AID 504327, 2011
Target sequence (Q92830 whole entry, looked up): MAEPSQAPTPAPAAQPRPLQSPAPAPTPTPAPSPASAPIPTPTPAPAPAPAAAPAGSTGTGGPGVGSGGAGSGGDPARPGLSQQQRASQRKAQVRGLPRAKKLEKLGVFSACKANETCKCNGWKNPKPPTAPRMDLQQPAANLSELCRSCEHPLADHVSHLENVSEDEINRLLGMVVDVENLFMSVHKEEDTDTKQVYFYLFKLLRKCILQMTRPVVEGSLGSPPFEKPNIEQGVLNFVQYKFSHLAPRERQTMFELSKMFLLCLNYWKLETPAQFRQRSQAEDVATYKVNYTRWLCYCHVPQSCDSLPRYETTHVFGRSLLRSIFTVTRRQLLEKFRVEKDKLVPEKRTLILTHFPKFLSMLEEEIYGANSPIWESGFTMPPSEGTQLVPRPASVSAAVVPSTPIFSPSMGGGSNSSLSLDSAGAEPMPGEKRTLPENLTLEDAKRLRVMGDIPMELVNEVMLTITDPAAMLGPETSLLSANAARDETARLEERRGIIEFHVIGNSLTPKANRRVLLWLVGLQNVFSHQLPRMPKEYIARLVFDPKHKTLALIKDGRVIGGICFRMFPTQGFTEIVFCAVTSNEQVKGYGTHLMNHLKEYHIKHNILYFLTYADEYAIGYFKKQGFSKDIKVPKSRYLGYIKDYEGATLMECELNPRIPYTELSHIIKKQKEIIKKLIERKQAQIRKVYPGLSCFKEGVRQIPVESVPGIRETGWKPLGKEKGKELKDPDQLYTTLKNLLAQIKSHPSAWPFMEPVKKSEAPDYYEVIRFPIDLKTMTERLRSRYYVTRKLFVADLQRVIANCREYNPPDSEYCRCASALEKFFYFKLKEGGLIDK
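GCN5L2 (20nM final) in 50mM HEPES, 0.1mM EDTA pH 7.5, 0.01% Tween-20 was preincubated 15 min at room temperature with compound, then given ThioGlo1 (50uM), H3(1-25) peptide (75uM) and acetyl-CoA (70uM); CoA-thiol fluorescence (Ex340/Em540) was read at 0 and 20 min.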
TDP1 cell CPT: qHTS for Inhibitors of human tyrosyl-DNA phosphodiesterase 1 (TDP1): qHTS in cells in presence of CPT; chicken DT40 Tdp1-/-;hTDP1 cells + 20 nM CPT, ATP luminescence, 48 h; Potency, µM (series often up to 46.2 µM), without a hit: at the highest dose activity change, negative = growth inhibition, most hits filed as inhibitors; hit rate 12% among 420,000; further: nearly all actives have a fitted effect of over 55% in size
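Cell growth measured by CellTiter-Glo luminescence after a minimum 48 h, 37 C compound exposure with 20 nM CPT in Tdp1-knockout DT40 cells stably expressing hTDP1, seeded 400/well; qHTS titration format.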
DT40 TDP1 no CPT: qHTS for Inhibitors of human tyrosyl-DNA phosphodiesterase 1 (TDP1): qHTS in cells in absence of CPT | AID 686978, 2013 | hit rate 15% among 420,000 | Potency, µM (doses to about 46.2 µM), for inactives: at the top dose activity change, negative = growth inhibition, actives largely listed as inhibitors | DT40 Tdp1-/- hTDP1 cells, no CPT, ATP luminescence, 48 h; further: nearly all actives have a fitted effect of over 55% in size
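No-CPT arm: Tdp1-/-;hTDP1 DT40 cells (400/well) plus compounds, incubated ≥48 hr at 37 °C. Readout CellTiter-Glo luminescence.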
PLK1 PBD block: qHTS for Inhibitors of PLK1-PDB (polo-like kinase 1 - polo-box domain): Primary Screen; Serine/threonine-protein kinase PLK1 (Homo sapiens), P53350; Plk1 PBD binding of FITC phosphopeptide, fluorescence polarization; Potency, µM, for the others: max response, negative = inhibition, usual class: inhibitors; hit rate 2.8% among 360,000; AID 720504, 2013; further: series mostly up to about 57 µM; nearly all actives have a fitted effect of over 65% in size
TDP1 block: qHTS Assay for Inhibitors of Tyrosyl-DNA Phosphodiesterase (TDP1). Tyrosyl-DNA phosphodiesterase 1 (Homo sapiens), Q9NUW8. recombinant TDP1, AlphaScreen DNA substrate cleavage. Potency, µM (top dose mostly 130 µM), without a hit: top-dose activity change, negative = inhibition, most hits filed as inhibitors. hit rate 0.28% among 350,000. AID 485290, 2010; further: nearly all actives have a fitted effect of over 40% in size
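Enzyme-compound mixtures sat 15 min at room temperature, followed by a 5 min reaction with 15 nM final substrate and 10 min with AlphaScreen beads. Recombinant human Tdp1 was used at 1 nM final.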
The depositor's hits bear a star; ? = inconclusive; nt = no result given; [ ] = dose if it differs, or a comment. The call rests on the fitted dose curve; in most records, active means well fitted curve in the direction sought with a large enough effect; inconclusive means small, poorly fitted or top-dose-only effect, or another doubt; inactive means no such curve, though single readings can be large; an effect the other way counts as inactive or inconclusive. On the % scale 0 is the no-effect control and ±100 the full control effect; potency means the concentration at half of the fitted maximal effect.

SMILES	VDR inh	GCN5L2 inh	TDP1 cell CPT	DT40 TDP1 no CPT	PLK1 PBD block	TDP1 block
COc1ccccc1NC(=S)NC(=O)/C=C/c1ccco1	?	-8%	-15%	-22%	?	0%
CCC1(O)CC2CN(CCc3c([nH]c4ccccc34)[C@@](C(=O)OC)(c3cc4c(cc3OC)N(C=O)C3[C@]45CCN4CC=C[C@@](CC)([C@@H](OC(C)=O)[C@]3(O)C(=O)OC)[C@H]45)C2)C1 (stereo partly drawn)	-12%	-26%	nt	nt	nt	12%[56.1 µM]
Cc1ccc(OCC(=O)c2ccc(Cl)s2)c([N+](=O)[O-])n1	?	?	3.7µM*	13µM*	?	-6%
COc1ccc2[nH]c(=O)c(CN(C(=O)C3CCCO3)c3cccc(C)c3)cc2c1 (stereo not drawn)	nt	-14%	nt	nt	nt	3%
O=C1S/C(=C\C=C\c2ccco2)C(=O)N1c1ccc(O)cc1	-19%	-5%	18µM*	?	-8%	0%
Cc1cc(C)c2c(=O)n3c(nc2c1)C(Cc1ccc(O)cc1)NC(=O)c1cc2ccccc2cc1-3 (stereo not drawn)	nt	nt	16µM*	18µM*	-1%	nt
CCCCN(C=O)c1c(CC)nc2ccc(C(=O)NCc3cccs3)cn12	nt	nt	-30%	?	0%	nt
COc1cc(C)nc(NC(=S)N(C)C(=O)c2ccccc2)n1	8%	-1%	-4%	-9%	-15%	4%
Cc1nnc(NC(=O)CSCc2cc(=O)c3ccc(C)c(C)c3[nH]2)s1	14%	-1%	0%	?	nt	3%
COc1ccc(S(=O)(=O)Nc2cc3c(cc2NCc2ccccc2)n(C)c(=O)n3C)cc1	-6%	-8%	8.2µM*	?	nt	5%
Cc1oc(-c2ccccc2F)nc1CSCC(=O)NCc1ccccc1	-9%	0%	?	?	nt	9%
Cc1cc(NC(=O)C2CCCN(S(=O)(=O)c3cccc4nonc34)C2)ccc1Br (stereo not drawn)	-11%	-1%	?	16µM*	nt	2%
CC1CCN(c2ccc3c(c2)S(=O)(=O)c2cccc(C(=O)NCc4ccc(F)cc4)c2C3=O)CC1	-14%	-25%	?	?	84µM*	1%
COc1ccc(N2CS(=O)CC2=O)cc1 (stereo not drawn)	-1%	-2%	-21%	8%	-12%	8%
COc1ccc(NC(=O)c2cnn(-c3ccc(F)cc3F)c2C2CCN(C(=O)OC(C)(C)C)CC2)cc1Cl	4%	1%	?	18µM*	nt	3%
Cc1ccc(C(=O)N2c3ccccc3Sc3ccccc32)cc1	nt	nt	-2%	7%	-8%	nt
O=[N+]([O-])c1ccc(N2CCc3ccccc3C2)cc1	-23%	-15%	?	18µM*	-6%	nt
Cc1ccc(-c2csc(N/N=C/c3ccco3)n2)cc1	2%	-11%	?	?	-6%	10%
Cc1cc(C)cc(NC(=O)CSc2nc3c([nH]c4ccccc43)c(=O)n2-c2ccc(F)cc2)c1	-7%	4%	8.2µM*	21µM*	nt	0%
CCN(CC)S(=O)(=O)c1ccc(O)c(NC(=O)COc2ccc(S(=O)(=O)N3CCOCC3)cc2)c1	?	nt	?	?	24µM*	nt
COCCNC(=O)C1CCCN(C(=O)c2sc(-c3ccccc3)nc2C)CC1 (stereo not drawn)	nt	nt	13%	7%	-7%	nt
COc1ccccc1CNC(=O)COc1cc2c(c3oc(=O)cc(C)c13)CCC(C)(C)O2	-19%	-3%	23µM*	23µM*	6%	nt
COc1ccc(OC)c(CCNC(=O)c2nn(C)c3c2CSc2ccccc2-3)c1	4%	-4%	?	?	nt	3%
Cc1cc(C)nc(Sc2nc(C)nc3c2oc2ccccc23)n1	-8%	-6%	?	23µM*	-8%	0%
O=C(COC(=O)c1cccc2c1C(=O)c1ccccc1C2=O)NC1CCCCC1	-8%	-3%	?	?	-8%	8%
SMILES	VDR inh	GCN5L2 inh	TDP1 cell CPT	DT40 TDP1 no CPT	PLK1 PBD block	TDP1 block
CCCCCCCc1c(O)nc(SCCN2CCOCC2)[nH]c1=O	0%	-1%	-4%	1%	-9%	6%
CCN(CC)CCN(C(=O)c1ccc2c(c1)OCCO2)c1nc2c(Cl)cccc2s1	-9%	-2%	18µM*	?	-5%	9%
COc1ccc(C(CNC(=O)c2cccc(N(C)C)c2)N2CCCC2)cc1 (stereo not drawn)	6%	-1%	23µM*	?	0%	8%
Cc1ccc(OCCOc2ccc(Cl)cc2Cl)c([N+](=O)[O-])n1	12%	-1%	?	16µM*	2%	5%
CCOC(=O)Cc1cc(-c2ccc(F)cc2)nc2ccc3ccccc3c12	-11%	1%	?	29µM*	-4%	-2%
Cc1noc(C)c1C(=O)N(C)C[C@@H]1OCc2ccccc2-c2c(n(C)c3ccccc23)C(=O)N([C@H](C)CO)C[C@H]1C	nt	nt	?	18µM*	-3%	nt
COc1ccc(C2C3=C(N=C4SCC(=O)N42)c2ccccc2CC3)cc1OC (stereo not drawn)	6%	-6%	15µM*	15µM*	-12%	3%
Cc1cccc(NC(=O)c2ccc(C(=O)Nc3cccc(C)c3C)cc2)c1C	49%	-22%	-20%	3%	nt	1%[12.3 µM]
COCCCNC(NC(=O)c1ccc(Cl)cc1)C(Cl)(Cl)Cl (stereo not drawn)	-2%	-7%	?	16µM*	-7%	0%
CC(C)N1C(=O)c2ccccc2NC(=O)C1C(=O)NCc1cccc(C(F)(F)F)c1 (stereo not drawn)	nt	nt	?	?	0%	nt
Cc1ccccc1Cc1c(C)nc2c(C(=O)NCc3ccco3)cnn2c1C	?	-8%	14µM*	?	-22%	6%
Cc1ccsc1C(=O)NC1CCCN(Cc2ccc(Cl)cc2)C1 (stereo not drawn)	-5%	-1%	?	15µM*	-18%	0%
Cc1ccc(/C(=C\CN2CCCC2)c2cccc(/C=C/C(=O)O)n2)cc1	nt	nt	-6%	-7%	nt	nt
